# Legend:
# Test in all cases: DAPPL (digital affinity profiling via proximity ligation, sequencing); 10 mM Tris-HCl pH 7.5, 50 mM NaCl, 1 mM DTT, 4% glycerol, room temperature, 30 min; GST-TFs on glutathione beads, 16-mer random dsDNA library, 0.1% formaldehyde crosslink after washing; high values mean tight binding
# FEV = molecular target: T1, FEV (Homo sapiens, UniProt Q99581 1-238); settings: protein: recombinant; tags: N-terminal GST; dsDNA, one strand shown
# T1 sequence: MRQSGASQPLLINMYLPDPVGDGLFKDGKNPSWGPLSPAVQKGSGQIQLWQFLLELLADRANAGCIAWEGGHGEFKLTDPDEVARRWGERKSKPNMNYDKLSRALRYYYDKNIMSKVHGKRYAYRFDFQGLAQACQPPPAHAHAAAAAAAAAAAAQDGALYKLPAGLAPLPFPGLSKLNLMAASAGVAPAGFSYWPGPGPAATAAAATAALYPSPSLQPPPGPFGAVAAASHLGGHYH
# Summary of the method: (§1)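 Binding signal is defined as a hexamer's read frequency for one factor over its frequency for the tag-only sample. To obtain reads, GST-fused human transcription factors were expressed in yeast, captured on glutathione beads, barcoded with DNA and pooled with that sample. Pools met 200 nmole of a 16-mer random double-stranded DNA library in Tris/NaCl/DTT/glycerol buffer for 30 min at room temperature before washing, 0.1% formaldehyde crosslinking, proximity ligation (BsaI/T4 ligase, 1 h, 37 °C), PCR and Illumina NextSeq500 sequencing.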
# ETV5 = ETV5 (Homo sapiens, UniProt P41161 1-510); settings: protein: recombinant; tags: N-terminal GST; dsDNA, one strand shown
# Summary of the method: as §1
# HSF1 = HSF1 (Homo sapiens, UniProt Q00613 1-529); settings: protein: recombinant; tags: N-terminal GST; chain copies: 3; dsDNA, one strand shown
# Summary of the method: as §1
# SPIC = molecular target: T2, SPIC (Homo sapiens, UniProt Q8N5J4 1-248); settings: protein: recombinant; tags: N-terminal GST; dsDNA, one strand shown
# T2 sequence: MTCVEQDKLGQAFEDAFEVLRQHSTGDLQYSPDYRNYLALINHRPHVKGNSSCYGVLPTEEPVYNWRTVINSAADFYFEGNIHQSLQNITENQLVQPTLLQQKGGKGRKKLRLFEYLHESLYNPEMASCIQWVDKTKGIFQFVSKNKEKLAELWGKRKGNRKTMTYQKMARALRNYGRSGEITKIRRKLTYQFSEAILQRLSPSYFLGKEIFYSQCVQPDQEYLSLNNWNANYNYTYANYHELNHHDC
# Summary of the method: as §1
# ELF4 = ELF4 (Homo sapiens, UniProt Q99607 1-663); settings: protein: recombinant; tags: N-terminal GST; dsDNA, one strand shown
# Summary of the method: as §1
# ELK4 = molecular target: T3, ELK4 (Homo sapiens, UniProt P28324-2 1-405); settings: protein: recombinant; tags: N-terminal GST; dsDNA, one strand shown
# T3 sequence: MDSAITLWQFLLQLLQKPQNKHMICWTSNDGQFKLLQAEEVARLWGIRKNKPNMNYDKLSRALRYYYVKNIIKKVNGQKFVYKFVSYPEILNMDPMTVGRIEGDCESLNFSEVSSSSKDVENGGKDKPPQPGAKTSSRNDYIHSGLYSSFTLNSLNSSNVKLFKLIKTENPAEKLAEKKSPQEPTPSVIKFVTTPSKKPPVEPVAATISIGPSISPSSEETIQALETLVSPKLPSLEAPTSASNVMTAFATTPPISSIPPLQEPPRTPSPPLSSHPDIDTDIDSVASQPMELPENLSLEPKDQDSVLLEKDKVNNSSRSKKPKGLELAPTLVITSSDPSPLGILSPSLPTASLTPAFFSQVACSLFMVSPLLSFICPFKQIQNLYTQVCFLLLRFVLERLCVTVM
# Summary of the method: as §1
# ETV2 = molecular target: T4, ETV2 (Homo sapiens, UniProt O00321 1-342); settings: protein: recombinant; tags: N-terminal GST; dsDNA, one strand shown
# T4 sequence: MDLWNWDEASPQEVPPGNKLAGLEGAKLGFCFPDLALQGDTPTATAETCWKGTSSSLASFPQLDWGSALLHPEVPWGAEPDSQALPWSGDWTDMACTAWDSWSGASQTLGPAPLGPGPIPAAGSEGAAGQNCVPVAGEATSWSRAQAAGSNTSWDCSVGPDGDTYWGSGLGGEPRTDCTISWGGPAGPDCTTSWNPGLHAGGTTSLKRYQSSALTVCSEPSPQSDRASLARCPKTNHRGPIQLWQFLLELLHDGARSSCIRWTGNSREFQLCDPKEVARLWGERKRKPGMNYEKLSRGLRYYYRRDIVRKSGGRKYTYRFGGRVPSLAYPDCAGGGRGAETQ
# Summary of the method: as §1
# ELF3 = molecular target: T5, ELF3 (Homo sapiens, UniProt P78545 1-371); settings: protein: recombinant; tags: N-terminal GST; dsDNA, one strand shown
# T5 sequence: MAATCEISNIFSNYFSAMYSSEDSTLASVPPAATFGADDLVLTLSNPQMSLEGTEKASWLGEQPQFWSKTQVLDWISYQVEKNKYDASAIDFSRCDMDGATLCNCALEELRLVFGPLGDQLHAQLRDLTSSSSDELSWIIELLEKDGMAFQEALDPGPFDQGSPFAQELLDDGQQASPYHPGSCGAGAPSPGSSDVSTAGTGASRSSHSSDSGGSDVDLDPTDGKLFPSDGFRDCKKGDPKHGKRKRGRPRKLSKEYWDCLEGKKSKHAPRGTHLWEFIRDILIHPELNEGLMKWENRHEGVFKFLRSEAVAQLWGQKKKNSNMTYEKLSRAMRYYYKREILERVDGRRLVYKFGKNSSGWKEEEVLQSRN
# Summary of the method: as §1
# CRX = CRX (Homo sapiens, UniProt O43186 1-299); settings: protein: recombinant; tags: N-terminal GST; dsDNA, one strand shown
# Summary of the method: as §1
# ETV1 = ETV1 (Homo sapiens, UniProt P50549 1-477); settings: protein: recombinant; tags: N-terminal GST; dsDNA, one strand shown
# Summary of the method: as §1
# ERF = molecular target: T6, ERF (Homo sapiens, UniProt P50548 1-548); settings: protein: recombinant; tags: N-terminal GST; dsDNA, one strand shown
# T6 sequence: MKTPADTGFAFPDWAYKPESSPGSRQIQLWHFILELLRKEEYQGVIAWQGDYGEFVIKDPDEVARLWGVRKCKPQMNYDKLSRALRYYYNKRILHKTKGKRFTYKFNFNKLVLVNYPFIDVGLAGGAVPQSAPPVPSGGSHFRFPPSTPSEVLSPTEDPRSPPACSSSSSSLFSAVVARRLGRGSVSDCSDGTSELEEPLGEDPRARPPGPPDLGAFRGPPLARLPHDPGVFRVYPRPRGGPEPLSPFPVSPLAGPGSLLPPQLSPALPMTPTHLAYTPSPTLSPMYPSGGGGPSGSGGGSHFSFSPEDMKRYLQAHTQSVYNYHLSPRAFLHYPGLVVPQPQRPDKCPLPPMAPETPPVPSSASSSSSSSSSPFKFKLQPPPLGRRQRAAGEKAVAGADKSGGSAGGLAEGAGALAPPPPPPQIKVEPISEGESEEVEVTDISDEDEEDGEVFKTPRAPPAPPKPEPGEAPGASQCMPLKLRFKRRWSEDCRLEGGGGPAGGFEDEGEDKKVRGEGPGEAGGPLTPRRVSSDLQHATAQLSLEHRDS
# Summary of the method: as §1
# ETV3L = molecular target: T7, ETV3L (Homo sapiens, UniProt Q6ZN32 1-361); settings: protein: recombinant; tags: N-terminal GST; dsDNA, one strand shown
# T7 sequence: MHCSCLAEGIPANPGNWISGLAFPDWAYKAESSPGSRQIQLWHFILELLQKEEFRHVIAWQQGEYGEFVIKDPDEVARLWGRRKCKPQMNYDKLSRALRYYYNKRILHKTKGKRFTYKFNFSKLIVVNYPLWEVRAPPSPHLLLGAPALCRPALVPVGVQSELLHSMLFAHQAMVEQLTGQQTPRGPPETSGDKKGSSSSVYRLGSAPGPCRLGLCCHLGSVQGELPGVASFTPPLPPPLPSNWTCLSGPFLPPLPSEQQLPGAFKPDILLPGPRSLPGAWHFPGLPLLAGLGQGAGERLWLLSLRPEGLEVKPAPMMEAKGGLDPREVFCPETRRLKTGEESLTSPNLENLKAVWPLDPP
# Summary of the method: as §1
# ETS2 = molecular target: T8, ETS2 (Homo sapiens, UniProt P15036 1-469); settings: protein: recombinant; tags: N-terminal GST; dsDNA, one strand shown
# T8 sequence: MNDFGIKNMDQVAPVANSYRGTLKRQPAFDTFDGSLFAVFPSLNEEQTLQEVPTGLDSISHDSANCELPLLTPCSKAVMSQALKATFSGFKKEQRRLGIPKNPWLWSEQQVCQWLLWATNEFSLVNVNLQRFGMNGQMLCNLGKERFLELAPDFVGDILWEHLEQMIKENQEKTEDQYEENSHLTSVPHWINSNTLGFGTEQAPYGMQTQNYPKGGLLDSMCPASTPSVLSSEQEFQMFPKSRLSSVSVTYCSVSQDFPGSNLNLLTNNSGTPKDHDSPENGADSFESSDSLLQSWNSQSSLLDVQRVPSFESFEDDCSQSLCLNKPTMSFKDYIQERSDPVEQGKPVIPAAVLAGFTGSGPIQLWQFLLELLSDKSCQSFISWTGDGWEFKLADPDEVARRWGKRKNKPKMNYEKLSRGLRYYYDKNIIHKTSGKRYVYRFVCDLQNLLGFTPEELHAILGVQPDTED
# Summary of the method: as §1
# SPDEF = molecular target: T9, SPDEF (Homo sapiens, UniProt O95238 1-335); settings: protein: recombinant; tags: N-terminal GST; dsDNA, one strand shown
# T9 sequence: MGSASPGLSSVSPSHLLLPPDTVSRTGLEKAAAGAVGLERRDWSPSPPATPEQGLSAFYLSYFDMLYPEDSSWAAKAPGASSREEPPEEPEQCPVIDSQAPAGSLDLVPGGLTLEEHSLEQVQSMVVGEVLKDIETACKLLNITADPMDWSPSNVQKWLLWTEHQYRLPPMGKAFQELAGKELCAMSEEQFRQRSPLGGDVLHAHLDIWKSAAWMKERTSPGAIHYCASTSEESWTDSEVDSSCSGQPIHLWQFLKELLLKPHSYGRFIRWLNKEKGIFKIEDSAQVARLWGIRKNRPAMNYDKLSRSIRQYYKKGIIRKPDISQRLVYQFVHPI
# Summary of the method: as §1
# ETV7 = molecular target: T10, ETV7 (Homo sapiens, UniProt Q9Y603 1-341); settings: protein: recombinant; tags: N-terminal GST; dsDNA, one strand shown
# T10 sequence: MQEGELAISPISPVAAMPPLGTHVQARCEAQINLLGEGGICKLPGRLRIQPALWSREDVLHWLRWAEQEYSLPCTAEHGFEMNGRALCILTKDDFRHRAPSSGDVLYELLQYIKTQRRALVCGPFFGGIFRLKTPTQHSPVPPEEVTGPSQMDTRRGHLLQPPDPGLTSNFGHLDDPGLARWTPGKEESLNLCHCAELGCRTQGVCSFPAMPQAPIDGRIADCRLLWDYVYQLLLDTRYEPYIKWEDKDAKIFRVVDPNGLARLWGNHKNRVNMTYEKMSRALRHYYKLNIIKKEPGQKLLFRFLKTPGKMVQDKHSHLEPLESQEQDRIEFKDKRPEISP
# Summary of the method: as §1
# ELF5 = molecular target: T11, ELF5 (Homo sapiens, UniProt Q9UKW6-2 1-255); settings: protein: recombinant; tags: N-terminal GST; dsDNA, one strand shown
# T11 sequence: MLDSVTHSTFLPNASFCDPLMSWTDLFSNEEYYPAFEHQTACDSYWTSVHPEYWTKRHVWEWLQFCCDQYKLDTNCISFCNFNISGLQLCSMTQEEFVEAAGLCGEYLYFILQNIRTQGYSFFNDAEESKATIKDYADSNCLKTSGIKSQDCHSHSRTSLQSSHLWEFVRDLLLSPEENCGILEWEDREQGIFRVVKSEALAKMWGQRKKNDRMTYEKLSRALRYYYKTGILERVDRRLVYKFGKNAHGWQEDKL
# Summary of the method: as §1
# ETV3 = molecular target: T12, ETV3 (Homo sapiens, UniProt P41162-2 1-143); settings: protein: recombinant; tags: N-terminal GST; dsDNA, one strand shown
# T12 sequence: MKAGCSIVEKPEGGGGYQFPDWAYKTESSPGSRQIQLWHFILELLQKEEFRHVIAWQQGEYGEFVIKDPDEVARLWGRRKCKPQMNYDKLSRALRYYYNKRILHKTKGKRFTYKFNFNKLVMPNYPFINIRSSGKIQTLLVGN
# Summary of the method: as §1
# ETV6 = ETV6 (Homo sapiens, UniProt P41212 1-452); settings: protein: recombinant; tags: N-terminal GST; dsDNA, one strand shown
# Summary of the method: as §1
# Sequence of ETV6 (P41212 whole entry): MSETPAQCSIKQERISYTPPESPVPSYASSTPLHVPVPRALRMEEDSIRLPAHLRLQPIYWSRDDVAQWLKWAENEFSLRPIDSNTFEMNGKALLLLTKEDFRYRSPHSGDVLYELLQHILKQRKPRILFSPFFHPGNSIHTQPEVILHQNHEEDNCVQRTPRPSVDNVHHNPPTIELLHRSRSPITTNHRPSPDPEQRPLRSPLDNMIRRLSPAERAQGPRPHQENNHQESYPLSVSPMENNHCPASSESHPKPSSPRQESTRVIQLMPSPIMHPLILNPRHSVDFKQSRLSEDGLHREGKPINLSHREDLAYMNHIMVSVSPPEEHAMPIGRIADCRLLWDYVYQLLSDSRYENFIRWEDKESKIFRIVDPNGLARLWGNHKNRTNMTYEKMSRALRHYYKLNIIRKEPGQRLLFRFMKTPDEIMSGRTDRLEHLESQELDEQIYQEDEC
# Sequence of ETV5 (P41161 whole entry): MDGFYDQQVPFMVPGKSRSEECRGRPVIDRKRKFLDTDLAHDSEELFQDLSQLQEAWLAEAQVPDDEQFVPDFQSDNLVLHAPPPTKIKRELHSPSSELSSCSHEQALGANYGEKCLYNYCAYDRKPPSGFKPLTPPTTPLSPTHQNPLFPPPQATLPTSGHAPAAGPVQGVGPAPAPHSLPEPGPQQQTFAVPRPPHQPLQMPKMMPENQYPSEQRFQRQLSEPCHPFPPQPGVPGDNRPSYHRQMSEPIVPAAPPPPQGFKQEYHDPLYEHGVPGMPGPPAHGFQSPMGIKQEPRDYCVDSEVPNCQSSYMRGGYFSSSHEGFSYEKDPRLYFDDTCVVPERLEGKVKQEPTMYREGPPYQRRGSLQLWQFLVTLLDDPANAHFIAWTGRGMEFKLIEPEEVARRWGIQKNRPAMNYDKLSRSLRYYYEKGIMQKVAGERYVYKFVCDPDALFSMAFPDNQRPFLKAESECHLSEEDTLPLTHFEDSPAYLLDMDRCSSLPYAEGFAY
# Sequence of HSF1 (Q00613 whole entry): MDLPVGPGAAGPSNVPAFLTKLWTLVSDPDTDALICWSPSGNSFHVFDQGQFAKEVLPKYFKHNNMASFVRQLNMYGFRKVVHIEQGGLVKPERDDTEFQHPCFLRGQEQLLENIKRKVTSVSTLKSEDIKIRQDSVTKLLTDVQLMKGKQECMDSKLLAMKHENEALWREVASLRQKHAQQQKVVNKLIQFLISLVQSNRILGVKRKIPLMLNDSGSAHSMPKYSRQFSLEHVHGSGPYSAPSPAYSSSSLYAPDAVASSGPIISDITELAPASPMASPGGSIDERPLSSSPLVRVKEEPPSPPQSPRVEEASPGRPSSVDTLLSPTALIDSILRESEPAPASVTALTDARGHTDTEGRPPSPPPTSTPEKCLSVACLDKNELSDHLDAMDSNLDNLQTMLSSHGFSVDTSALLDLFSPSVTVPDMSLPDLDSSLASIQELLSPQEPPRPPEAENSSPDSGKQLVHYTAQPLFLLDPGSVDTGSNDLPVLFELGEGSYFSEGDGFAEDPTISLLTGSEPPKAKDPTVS
# Sequence of ETV1 (P50549 whole entry): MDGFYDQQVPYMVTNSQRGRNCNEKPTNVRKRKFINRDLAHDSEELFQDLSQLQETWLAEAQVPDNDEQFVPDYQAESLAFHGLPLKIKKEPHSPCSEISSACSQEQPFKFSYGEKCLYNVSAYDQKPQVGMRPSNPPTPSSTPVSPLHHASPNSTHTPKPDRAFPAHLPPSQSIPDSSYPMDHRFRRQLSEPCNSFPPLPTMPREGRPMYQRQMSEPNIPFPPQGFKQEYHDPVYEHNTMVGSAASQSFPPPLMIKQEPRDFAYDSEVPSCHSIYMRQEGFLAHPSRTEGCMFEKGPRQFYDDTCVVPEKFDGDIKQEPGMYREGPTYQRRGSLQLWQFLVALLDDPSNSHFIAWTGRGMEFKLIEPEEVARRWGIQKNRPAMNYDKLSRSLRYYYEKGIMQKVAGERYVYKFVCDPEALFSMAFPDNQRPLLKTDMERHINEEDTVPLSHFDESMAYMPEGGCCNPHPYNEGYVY
# Sequence of CRX (O43186 whole entry): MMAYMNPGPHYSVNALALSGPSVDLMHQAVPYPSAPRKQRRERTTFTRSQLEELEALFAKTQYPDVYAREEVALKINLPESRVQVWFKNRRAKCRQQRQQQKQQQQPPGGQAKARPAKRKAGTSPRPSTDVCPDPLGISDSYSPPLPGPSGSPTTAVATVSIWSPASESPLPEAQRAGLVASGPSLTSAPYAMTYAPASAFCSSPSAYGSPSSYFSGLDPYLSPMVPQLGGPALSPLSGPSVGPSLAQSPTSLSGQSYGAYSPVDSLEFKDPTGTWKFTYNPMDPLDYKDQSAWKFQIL
# Sequence of ELF4 (Q99607 whole entry): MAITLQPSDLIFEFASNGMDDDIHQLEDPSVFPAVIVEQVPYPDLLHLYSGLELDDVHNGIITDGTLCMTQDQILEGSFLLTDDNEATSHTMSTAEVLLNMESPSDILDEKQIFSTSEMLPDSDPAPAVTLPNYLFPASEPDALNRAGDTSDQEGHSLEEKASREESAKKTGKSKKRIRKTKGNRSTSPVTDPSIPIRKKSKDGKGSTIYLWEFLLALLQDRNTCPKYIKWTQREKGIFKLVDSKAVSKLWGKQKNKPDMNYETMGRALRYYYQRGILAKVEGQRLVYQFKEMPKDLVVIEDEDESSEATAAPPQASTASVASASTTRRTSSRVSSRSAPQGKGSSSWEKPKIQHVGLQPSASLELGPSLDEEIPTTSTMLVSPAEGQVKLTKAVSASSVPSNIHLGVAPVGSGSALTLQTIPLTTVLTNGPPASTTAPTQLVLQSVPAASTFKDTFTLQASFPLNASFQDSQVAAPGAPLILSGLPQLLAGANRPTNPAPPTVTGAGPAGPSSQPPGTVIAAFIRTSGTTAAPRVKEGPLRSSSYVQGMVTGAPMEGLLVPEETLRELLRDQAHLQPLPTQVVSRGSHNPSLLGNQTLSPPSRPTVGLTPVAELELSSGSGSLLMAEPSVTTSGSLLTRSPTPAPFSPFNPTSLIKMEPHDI
sequence,measurement,setting,value
AATCAA,binding signal,FEV,"1.19 fold enrichment (6-mer frequency, TF over GST control)"
same,binding signal,ETV5,"1.14 fold enrichment (6-mer frequency, TF over GST control)"
same,binding signal,HSF1,"1.13 fold enrichment (6-mer frequency, TF over GST control)"
same,binding signal,SPIC,"1.11 fold enrichment (6-mer frequency, TF over GST control)"
same,binding signal,ELF4,"1.21 fold enrichment (6-mer frequency, TF over GST control)"
same,binding signal,ELK4,"1.18 fold enrichment (6-mer frequency, TF over GST control)"
same,binding signal,ETV2,"1.48 fold enrichment (6-mer frequency, TF over GST control)"
same,binding signal,ELF3,"1.24 fold enrichment (6-mer frequency, TF over GST control)"
same,binding signal,CRX,"1.32 fold enrichment (6-mer frequency, TF over GST control)"
same,binding signal,ETV1,"1.19 fold enrichment (6-mer frequency, TF over GST control)"
same,binding signal,ERF,"1.17 fold enrichment (6-mer frequency, TF over GST control)"
same,binding signal,ETV3L,"1.24 fold enrichment (6-mer frequency, TF over GST control)"
same,binding signal,ETS2,"1.18 fold enrichment (6-mer frequency, TF over GST control)"
same,binding signal,SPDEF,"1.11 fold enrichment (6-mer frequency, TF over GST control)"
same,binding signal,ETV7,"1.16 fold enrichment (6-mer frequency, TF over GST control)"
same,binding signal,ELF5,"1.16 fold enrichment (6-mer frequency, TF over GST control)"
same,binding signal,ETV3,"1.2 fold enrichment (6-mer frequency, TF over GST control)"
same,binding signal,ETV6,"1.2 fold enrichment (6-mer frequency, TF over GST control)"

# From article PMC7862700, “An all-to-all approach to the identification of sequence-specific readers for epigenetic DNA modifications on cytosine”
